Assay results published in PubChem BioAssay (EPA / NIEHS).
Calls of active or inactive are those of the source. Rule for the calls: active = hit-call score of the fitted dose curve at least 0.9, where 1 is the maximum; inactive = score below 0.9.

Experiment: CEETOX_H295R_PROG: CeeTox H295R High-throughput Steroidogenesis Assay for Progesterone (PROG) (AID 2283442);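 for AC50: human H295R adrenal cells primed with 10 µM forskolin before dosing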
Settings: actives raise or lower the signal
Method: CEETOX_H295R is a cell-based, multiplexed-readout assay that uses H295R, a human adrenal gland cell line, with measurements taken at 48 hours after chemical dosing in a 96-well plate.CEETOX_H295R_PROG is one of 23 assay component(s) measured or calculated from the CEETOX_H295R assay. It is designed to make measurements of hormone induction, a form of inducible reporter, as detected with absorbance signals by HPLC-MS-MS technology.Data from the assay component CEETOX_H295R_PROG was analyzed into 1 assay endpoint. This assay endpoint, CEETOX_H295R_PROG, was analyzed with bidirectional fitting relative to DMSO as the negative control and baseline of activity. Using a type of inducible reporter, gain or loss-of-signal activity using HPLC-MS-MS was used to understand synthesis of Progesterone in H295R cell line at 48hr of chemical exposure. To generalize the intended target to other relatable targets, this assay endpoint is annotated to the steroid hormone intended target family, where the subfamily is progestagens.
Cell culture and media preparation procedures were conducted in accordance with OECD Test No. 456 guidelines, with minor modifications. H295R cells (ATCC CRL-2128) were expanded for 5 passages and frozen in batches in liquid nitrogen. Prior to the steroidogenesis assay, H295R cells were thawed and passed at least 4 times. The maximum passage was 10. Cells were maintained in a 1:1 mixture of DMEM/F12 supplemented with 5ml/L ITS+ Premix (BD Bioscience) and 12.5 ml/L Nu-Serum (BD Bioscience). After seeding cells into 96-well plates at 50-60% confluency, cells were allowed to adhere overnight. Prior to chemical testing, culture medium was replaced with 175 uL medium containing 10 uM forskolin to stimulate steroidogenesis for 48 hours. Following prestimulation, forskolin medium was replaced with medium containing test chemical solubilized in DMSO (ensuring a final concentration of 0.1% DMSO). Test chemicals were incubated for 48 hours, then the medium was removed and split into 2 vials containing approximately 75uL each, and stored at -80 C prior to hormone analysis. For steroid quantification, media samples were shipped to OpAns, LLC (Durham, NC) on dry ice, and samples were thawed to room temperature prior to liquid-liquid extraction. Steroid hormones were extracted from media samples using methyl tertbutyl ether (MTBE). An extra derivatization with dansyl chloride was included for estrogen (estrone and estradiol) detection only. Steroid hormones were separated by HPLC, eluted using a reverse phase C18 gradient with electrospray positive ionization, followed by quantification by tandem mass spectrometry (MS/MS). Data were acquired on a MassHunter Workstation Acquisition version B03.01 (Agilent Technologies, Inc.) and processed using MassHunter Quantitative Analysis for QQQ. Accuracy was determined for each hormone analyte from 3 standards to determine upper and lower limits of quantification (ULOQ and LLOQ, respectively) using a 7-point standard curve. Precision and accuracy of the extraction and quantification methods were calculated as the percent relative standard deviation (%RSD) of the spiked standards and percent spiked standard recovered, respectively. The goal was to achieve 100% accuracy (i.e., recover all spiked-in standard at quantification with minimal loss during run time) and good precision (i.e., have %RSD <15% to ensure reproducibility). Test medium was removed following chemical exposure, and cell viability was evaluated in the same wells by MTT. MTT procedures were as follows: after removal of test medium, 500 uL of 0.5 mg/ml of 3-[4,5-dimethylthiazol-2-y]2,5-diphenyltetrazoliumbromide solution was added to the cells. Following a 4-hour incubation at 37 C and 5% CO2 to allow formazan-crystal formation, the MTT solution was removed and blue formazan salt crystals were solubilized using 500uL anhydrous isopropanol with shaking for 20 minutes. Absorbance was read at 570 and 650nm using a Packard Fusion microplate reader. […]
For `COc1ccc(C)cc1N`, the AC50 was 33.2 µM (active).
In the case of `Cc1cc(NC(=O)C(=O)O)cc(C)c1Oc1ccc(O)c2c1CCC2`, the AC50 is reported as 43.2 µM (active).
In the case of `c1cc(-c2ccncc2)ccn1`, the outcome is reported as “inactive”.
In the case of `Oc1ccc2c(c1)OC[C@@H](N1CCC(O)(c3ccc(F)cc3)CC1)[C@H]2O`, the outcome is reported as “inactive”.
With `Cc1nc(-c2ccc3c(c2)CCN(CCC2CCC(NC(=O)/C=C/c4ccc(F)cc4)CC2)CC3)no1` (stereo not given) the AC50 was 0.0391 µM (active).
In the case of `Nc1ccc2c(c1)C(=O)c1ccccc1C2=O`, the AC50 is reported as 6.71 µM (active).
In the case of `COc1ccc(S(=O)(=O)N2C(=O)[C@@](c3ccccc3OC)(N3C[C@H](O)C[C@H]3C(=O)N(C)C)c3cc(Cl)ccc32)c(OC)c1`, the outcome is reported as “inactive”.
For `Nc1ccc(S(=O)(=O)c2ccc(N)cc2)cc1`, the AC50 was 36.1 µM (active).
In the case of `CC=Cc1ccc(O)c(OC)c1`, the outcome is reported as “inactive”.
With `COc1ccc2c(c1)c(CC(=O)O)c(C)n2C(=O)c1ccc(Cl)cc1` the outcome was “inactive”.
In the case of `CC1(C)CC(N=C=O)CC(C)(CN=C=O)C1` (stereo not given), the outcome is reported as “inactive”.
With `C=CCc1ccc(O)c(OC)c1` the outcome was “inactive”.
For `CCOc1ccc2c(c1)C(C)=CC(C)(C)N2`, the AC50 was 16.7 µM (active).
In the case of `Nc1ccccc1N`, the outcome is reported as “inactive”.
In the case of `Cc1nc(C)nc(N2C[C@@H](C)N(c3ccnc([C@@H](C)O)n3)[C@@H](C)C2)n1`, the outcome is reported as “inactive”.
For `COC(=O)c1ccc(O)cc1`, the AC50 was 50 µM (active).
In the case of `Cc1cccc(Nc2cc(Cl)nc(SCC(=O)O)n2)c1C`, the AC50 is reported as 12.3 µM (active).
With `CN1CCN(Cc2cc(-c3ccc4[nH]c(=O)oc4c3)co2)[C@@H](c2ccc(F)cc2)C1` the AC50 was 14.1 µM (active).
With `NC(=O)Cn1c(=O)cc(CCN2CCN(c3nccc4sccc34)CC2)c2ccc(F)cc21` the AC50 was 2.02 µM (active).
With `Cc1c(C(=O)O)c(O)cc2c1C(=O)c1c(O)c([C@@H]3O[C@H](CO)[C@@H](O)[C@H](O)[C@H]3O)c(O)c(O)c1C2=O` the outcome was “inactive”.
